The list is not random: actives were taken first. Their share in the collection is about 19%.
TDP1 cell CPT: DT40-hTDP1 cell growth loss with CPT; chicken DT40 Tdp1-/-;hTDP1 cells + 20 nM CPT, ATP luminescence, 48 h; Potency, µM (series often up to 46.2 µM), for the others: at the highest dose activity change, negative = growth inhibition, actives largely listed as inhibitors; 12% of 420,000 active; AID 686979; further: potency means the concentration at half of the fitted maximal effect; nearly all actives have a fitted effect of over 55% in size
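Chicken DT40 Tdp1-/- cells complemented with human TDP1, 400 cells/well, exposed to compounds plus 20 nM camptothecin for at least 48 h at 37 C; viability read as ATP content by CellTiter-Glo luminescence.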
ELG1 repair inh: ELG1-dependent DNA repair inhibition. HEK293T ELG1-luciferase reporter, luminescence, 16 h; DNA damage induced by 5-fluorouridine. Potency, µM (highest dose often 46.1 µM), without a hit: top-dose activity change, negative = inhibition, usual class: inhibitors. 2.3% of 330,000 active; further: potency means the concentration at half of the fitted maximal effect; nearly all actives have a fitted effect of over 55% in size
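HEK293T cells expressing luciferase-tagged ELG1 (2,000/well) received 5-Fluorouridine plus compound or DMSO for 16 hr at 37 °C. Luciferase was read by ONE-Glo luminescence after 30 min at room temperature.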
DT40 TDP1 no CPT: qHTS for Inhibitors of human tyrosyl-DNA phosphodiesterase 1 (TDP1): qHTS in cells in absence of CPT; 15% of 420,000 active; Potency, µM (top dose mostly 46.2 µM), without a hit: top-dose activity change, negative = growth inhibition, usual class: inhibitors; AID 686978, 2013; DT40 Tdp1-/- hTDP1 cells, no CPT, ATP luminescence, 48 h; further: potency means the concentration at half of the fitted maximal effect; nearly all actives have a fitted effect of over 55% in size
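No-CPT arm: Tdp1-/-;hTDP1 DT40 cells (400/well) plus compounds, incubated ≥48 hr at 37 °C. Readout CellTiter-Glo luminescence.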
IL-1B inflam inh: inhibitors of inflammasome signaling (IL-1 beta secretion). activity change, % at 57.5 µM. AID 743279. 4.7% of 360,000 active. THP-1 LPS/ATP IL-1B secretion, AlphaLISA, 16 h; stronger effect = lower value; in the data active means activity change below about -50%; inconclusive means mostly about -30% to -49%
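Secreted IL-1B measured by AlphaLISA bead assay after 16 h compound exposure of THP-1 cells; compounds (final up to 57.5 uM) added 1 h before LPS (250 ng/mL) and ATP (1.25 mM) stimulation; lower signal means less secretion.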
HT1080-NT tox: kills 2HG-producing HT-1080-NT fibrosarcoma cells; HT-1080-NT fibrosarcoma viability, CellTiter-Glo ATP luminescence, 48 h; Potency, µM (top dose mostly 46.1 µM), inactives show at the highest dose activity, negative = less viability, usual class: cytotoxic; 1.6% of 360,000 active;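 further: NT is the 2HG producing partner of a matched IDH1 knockdown line; potency means the concentration at half of the fitted maximal effect; 0% = DMSO-treated cells and -100% = media-only wells without cells; nearly all actives have a fitted effect of over 55% in size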
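Compounds were tested in concentration-response format on HT-1080-NT cells for 48 hours at 37 degrees C. Cell viability came from CellTiter-Glo luminescence; curves were classified by r2, response magnitude and activity.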
HT1080 IDH1KD tx: toxicity to HT-1080 IDH1 knockdown cells (counter line). HT-1080 IDH1 knockdown viability, ATP luminescence, 48 h. Potency, µM (doses to about 46.1 µM), for the others: at the top dose activity, negative = toxicity, actives largely listed as cytotoxic. 2% of 360,000 active;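 further: potency means the concentration at half of the fitted maximal effect; 0% = DMSO wells and -100% = cell-free medium wells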
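HT-1080-IDH1KD cells (IDH1 knocked down), 750/well in RPMI with 5% FBS, treated with compound 48 h at 37 degrees C. Viability by CellTiter-Glo luminescence, normalised to DMSO and no-cell wells; concentration-response curves classed.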
Numbers without * were called inactive; ? = inconclusive; / = not tested or not shown; ! = not confirmed by another sample; [ ] = dose if it differs, or a comment. Unless noted, the call rests on the fitted dose curve; in most records, active means well fitted curve in the direction sought with a large enough effect; inconclusive means small, poorly fitted or top-dose-only effect, or another doubt; inactive means no such curve, though single readings can be large; an effect the other way counts as inactive or inconclusive. Unless noted, on the % scale 0 is the no-effect control and ±100 the full control effect.

SMILES | TDP1 cell CPT | ELG1 repair inh | DT40 TDP1 no CPT | IL-1B inflam inh | HT1080-NT tox | HT1080 IDH1KD tx
CCN1C(=NCc2cccc(Cl)c2)N[C@@H](c2cccc(F)c2)C(C(=O)OC)=C1C | ? | -12% | 18µM* | -70* | -22% | -12%
CCCCN(C(=O)CSCC(=O)Nc1ccc(OC)cc1)c1c(N)n(Cc2ccccc2)c(=O)[nH]c1=O | -8% | -10% | 0% | 18 | 0% | 11%
N#CC1(NC(=O)CSc2nnc(C3CC3)n2C2CC2)CCCCC1 | -10% | 17% | 17% | -5 | -1%[9.24 µM] | 16%
CCN(CC)S(=O)(=O)c1ccc(N2CCOCC2)c(NC(=O)COc2ccc(Cl)cc2)c1 | ? | -2% | ? | 0 | 7% | -1%
O=C(CSc1nc(=O)[nH]c2c1CCCC2)Nc1cc(C(F)(F)F)cc(C(F)(F)F)c1 | 18µM* | 1% | 23µM* | 16 | -3% | -7%
COc1ccc(O[C@@H]2O[C@H](COC(C)=O)[C@@H](OC(C)=O)[C@H](OC(C)=O)[C@H]2NC(C)=O)cc1 | 4% | -10% | 3% | 13 | 5% | 2%
COc1ccc(NC(=O)C(C)n2c(C)c3cnn(-c4ccccc4)c(=O)c3c2C)cc1Cl (centres undefined) | 23µM* | / | 18µM* | / | / | /
O=C(Cc1ccc(Br)cc1)Nc1ccc2[nH]ncc2c1 | 1% | ? | -11% | -17 | -1% | -17%
CC(C)(C)NC(=O)C(c1cccs1)N(CC1CCCO1)C(=O)c1ccc(-c2ccccc2)[nH]1 (centres undefined) | 23µM* | 3% | 21µM* | ? | -9% | -18%
COc1ccc2nc(SCC(=O)NC3CCCC3)c(C)cc2c1 | 16µM* | -20% | 16µM* | 65 | ? | 5.8µM*
O=C(Cc1ccc(Br)cc1)Nc1ncc([N+](=O)[O-])s1 | ? | -5% | 13µM* | -54* | ? | ?
COc1cc(OC)c(OC)cc1/C=N/N(C)c1ccccc1 | -21% | ? | -25% | -62* | -19% | -20%
O=C(NCC(=O)N1CCN(c2ccccc2O)CC1)C1CCCCC1 | 3.7µM* | -7% | ? | 5 | 2% | 6%
Brc1ccccc1/C=N/Nc1ccccn1 | ? | ? | ? | -2 | 1% | 1%
COc1ccc(S(=O)(=O)N2CCC[C@H]2C(=O)N2CCC[C@H]2C(=O)NCc2ccc(F)cc2F)cc1C | ? | / | 18µM* | 18 | ? | ?
COc1ccc(S(=O)(=O)N2CCC(C(=O)N[C@H](C(=O)NC3CCCC3)C(C)C)CC2)cc1 | -16% | -1% | -9% | -9 | 6% | 22%
COc1ccc(NS(=O)(=O)c2ccc(N3CCOCC3)c(N)c2)cc1 | 2.6µM* | ? | 1.2µM* | -21 | -16% | -10%
CCc1noc(C)c1C(=O)N1CCC(CCC(=O)Nc2cccc(OC)c2)CC1 | 9.2µM* | ? | 8.2µM* | 56 | 0% | 7%
CCOc1ccc(OCC)c(NC(=O)C2CCCN(S(=O)(=O)c3cccs3)C2)c1 (centres undefined) | ? | ? | 16µM* | -25 | 2% | 2%
CCOc1ccc(NC(=O)c2cc(OC)nc3ccccc23)cc1 | 0.52µM* | ? | 0.58µM* | 50 | 0.46µM* | 0.46µM*
CCOc1ccccc1C(=O)Oc1c(Sc2ccccc2)c(C)nn1C(C)(C)C | -19% | / | -5% | / | / | /
Cc1ccnc(Nc2nc(-c3c(C)nc4sccn34)cs2)c1 | ? | 26µM* | ? | -61* | -5% | -28%
COc1cc(/C=N/NC(=O)C2CCN(CC(O)COCc3ccccc3)CC2)ccc1O (centres undefined) | 6% | -4% | -1% | 22 | -7% | 1%
O=C(CSc1nc2ccccc2c(=O)[nH]1)c1cccs1 | 8.2µM* | ? | 16µM* | 18 | -3% | -3%
COc1ccc(C(=O)NNc2ncnc3c2cnn3-c2ccc(C)c(Cl)c2)cc1 | -15% | / | 3% | / | / | /
SMILES | TDP1 cell CPT | ELG1 repair inh | DT40 TDP1 no CPT | IL-1B inflam inh | HT1080-NT tox | HT1080 IDH1KD tx
Cc1ccc(C(=O)c2oc3ccccc3c2NC(=O)c2cc(-c3ccc(Cl)cc3)on2)cc1 | 10% | / | -4% | / | / | /
CCS(=O)(=O)c1ncc(N(Cc2cccc(F)c2)Cc2ccco2)c(C(=O)Nc2ccccc2Cl)n1 | ? | / | 6.5µM* | / | / | /
CC(C)n1cc(C(=O)NC2CC(C)(C)Cc3c2cnn3-c2ccccc2)cn1 (centres undefined) | -23% | 8% | -20% | 11 | 8% | 14%
O=c1c(S(=O)(=O)c2cccc(Cl)c2)cn(Cc2ccccc2)c2cc(N3CCCCC3)c(F)cc12 | 4% | / | -6% | / | / | /
Cc1ccc(S(=O)(=O)N2CCN(c3nc(C(C)C)c4c(c3C#N)CC(C)(C)OC4)CC2)cc1 | 16µM* | 19% | 16µM* | 7 | -4% | -29%
CC(=O)c1c(C)n(-c2ccc(C)cc2)c2ccc(OC(=O)COc3ccccc3)cc12 | 6.5µM* | / | 7.3µM* | / | / | /
CCOC(=O)C1(C)CCCN1C(=O)c1ccc2ccccc2c1 (centres undefined) | ? | / | 18µM* | 2 | 8% | 8%
O=C(N/N=C/C(Br)=C/c1ccccc1)c1cc(-c2ccco2)[nH]n1 | 6.5µM* | -8% | 8.2µM* | -68* | ? | ?
O=C(COC(=O)c1ccccc1)NC1CCCC1 | 12% | 22% | -12% | 4 | 25% | 25%
CCn1cc(/C=N/N=C2\CCC3C4CCc5cc(O)ccc5C4CC[C@]23C)c(C)n1 (some centres undefined) | 16µM* | 0% | 21µM* | 0 | -19% | -2%[9.24 µM]
CCOc1ccc(-n2c(SCc3ccc([N+](=O)[O-])cc3)nnc2-c2ccc(OC)cc2)cc1 | 18µM* | ? | 29µM* | -26 | -9% | -17%
COc1ccc(CNC(=O)Cn2nnc(-c3ccc(C(F)(F)F)cc3)n2)cc1 | -14% | / | -18% | / | / | /
CCCNC(=O)C1(C)CCN(Cc2ccc(C)c3ccccc23)C1 (centres undefined) | ? | / | 23µM* | -7 | -15% | -13%
CCCNc1ccc(C(=O)OCC)cc1[N+](=O)[O-] | -9% | ? | -23% | 5 | 5% | 13%
CCOC(=O)c1[nH]c2ccccc2c1NC(=O)c1ccc(Br)cc1 | -22% | / | -23% | / | / | /
